This passage reports binding signal results from PMC12136788.

Over roughly 5,800 sequences, “enrichment r” has its median near 0.68; the highest 2% begin near 11. A selection follows.

The chains are these.
T1: UNK ZnF1-6 (called full-length) (human, UniProt Q9C0B0 30-357)
T1 sequence: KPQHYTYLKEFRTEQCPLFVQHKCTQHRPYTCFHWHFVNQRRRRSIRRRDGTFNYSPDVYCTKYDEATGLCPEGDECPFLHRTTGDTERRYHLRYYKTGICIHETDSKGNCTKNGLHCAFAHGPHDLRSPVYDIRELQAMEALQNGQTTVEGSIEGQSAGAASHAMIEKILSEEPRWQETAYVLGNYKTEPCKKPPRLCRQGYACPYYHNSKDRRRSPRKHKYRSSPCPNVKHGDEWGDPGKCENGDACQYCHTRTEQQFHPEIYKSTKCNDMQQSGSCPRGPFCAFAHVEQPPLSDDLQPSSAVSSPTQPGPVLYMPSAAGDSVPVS

B1: ENSG00000198589:be:win_3501|CDS|ENSG00000198589|bound_else_gene|NA|bound_elsewhere_windowed (ssRNA)
RNA: GGGAGUUCUACAGUCCGACGAUCUGAUACUGAAACUCAAGAUUCUAAAGAUUCUGGAAUUCAGACUAUGACAGCAUCAGGGUCUUCAGCUAUGUCACCAGAAACUACUGUUUCCCAAAUAGCUGUAGAAUCAGACCUUGGUCACAACAGAGGAUUGAGCAUCA
B2: chr5:136975339:136975545:-|3pUTR|ENSG00000152377|msi1|total|mutant (ssRNA)
RNA: GGGAGUUCUACAGUCCGACGAUCAGAGCCCAUCAAAUCCUGAGUGUCAGUUUGUUGUCCCUAUUGCCGAUGAAACCGUGAUGCCGCAAAAACCCCGUAAAUUCUGAAUGCUUUUCCACGCCGACUUAUCUGGAAUGUGAACACCAACAGAGGAUUGAGCAUCA
B3: chr3:124966548:124966651:-|3pUTR|ENSG00000173706|unk|total|mutant (ssRNA)
RNA: GGGAGUUCUACAGUCCGACGAUCAGGAAGAAUGCAAAGUUCAGUAUUUCAAUACUUUGUAUUUUACUUGAAAUUACCCUCCGCCGCAUCUUUUUUUUCCUGUCUGAAAGCUUUUGUGUGGAUGAGAAGGGACAUUUCAUUUCCCAACAGAGGAUUGAGCAUCA
B4: ENSG00000124766:be:win_801|CDS|ENSG00000124766|bound_else_gene|NA|bound_elsewhere_windowed (ssRNA)
RNA: GGGAGUUCUACAGUCCGACGAUCCUCGGCCUCCGCCUCCUCGGCAGCCUCGGCCUCCGCAGCGCUCGCGGCCCCGGGCAAGCACCUGGCGGAGAAGAAGGUGAAGCGCGUCUACCUGUUCGGCGGCCUGGGCACGUCGUCGUCCAACAGAGGAUUGAGCAUCA
B5: ENSG00000101945:stop:overlap|stop_codon|ENSG00000101945|stop_codon|NA|stop_codon (ssRNA)
RNA: GGGAGUUCUACAGUCCGACGAUCAGAAGCGGGUCCGUAUUGAAUGCAAGUGUGGGACUGAGUCCUGCCGCAAAUACCUCUUCUAGCCCUUAGAAGUCUGAGGCCAGACUGACUGAGGGGGCCUGAAGCUACAUGCACCUCCCCCAACAGAGGAUUGAGCAUCA
B6: chr12:24812577:24812678:-|3pUTR|ENSG00000060982|msi1|FALSE|unique (ssRNA)
RNA: GGGAGUUCUACAGUCCGACGAUCAUCCAAAGGAGCUUUUUCCUUAUUCUGUCAAGCAUUGAGAUCUUCUUCAGCUUUCAAUGUAGUUGCUAAAUACAAAUAAUGCUACUAGGUAGUGACUAAAUAUAGCAAACACUUCAUCAGCAACAGAGGAUUGAGCAUCA

The assay addresses T1, UNK ZnF1-6 (called full-length). The assay can be described thus: nsRBNS (natural sequence RNA bind-n-seq); RBNS binding buffer (assumed for nsRBNS): 25 mM Tris pH 7.5, 150 mM KCl, 3 mM MgCl2, 0.01% Triton X-100, 500 ug/ml BSA, 20 U/ml SUPERase-In, 4 C; UNK is unkempt and MSI1 is Musashi-1; names of the RNAs are library labels; protein concentration not given here; high values mean tight binding.
On to B1, for which the binding signal came to 0.311 enrichment R.
For the molecule B2, the binding signal is 0.528 enrichment R.
The result for B3 reads 0.473 enrichment R; that for B4, 0.655 enrichment R.
The molecule B5 came in with a binding signal of 0.806 enrichment R.
The result for B6 reads 0.559 enrichment R.
